PubChem BioAssay (NCI)
About 79,000 compounds went through this panel and 15% of them were active in at least one assay; those are over-represented in the sample as a whole. Calls of active or inactive are those of the source. No stated cut-off is given here; in the data, active means growth inhibition above about 70%; inactive means the rest.

How the values were obtained:
[1] = NCI Yeast Anticancer Drug Screen. Data for the rad52 strain (AID 147);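 further: 0% = growth of vehicle-treated control cultures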; conditions: S. cerevisiae rad52 mutant growth inhibition, stronger effect = higher value
How it was run: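 Here a repair-compromised yeast strain receives each compound; its growth is then quantified and normalised to vehicle-only controls.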

[2] = NCI Yeast Anticancer Drug Screen. Data for the wt1 strain (AID 149);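 further: 0% = growth of vehicle-treated wt1 cultures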; conditions: S. cerevisiae wt1 strain (SPY 50644) growth inhibition, stronger effect = higher value
How it was run: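 The wt1 strain was treated with compounds, and growth was compared with vehicle-treated cultures to give inhibition.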

[3] = NCI Yeast Anticancer Drug Screen. Data for the rad50EPP+ strain (AID 151);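 further: 0% = growth of vehicle-treated control cultures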; conditions: S. cerevisiae rad50 mutant strain, stronger effect = higher value
How it was run: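 Read-out is yeast growth inhibition relative to vehicle; cells used were the rad50EPP+ strain.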

[4] = NCI Yeast Anticancer Drug Screen. Data for the mgt1 strain (AID 153); conditions: S. cerevisiae mgt1 mutant growth inhibition, stronger effect = higher value
How it was run: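 Measured: inhibition of mgt1 yeast growth by compound, normalized to vehicle-treated cultures.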

[5] = NCI Yeast Anticancer Drug Screen. Data for the rad50 strain (AID 155);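 further: 0% = growth of vehicle-only cultures of the same strain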; conditions: S. cerevisiae rad50 strain growth inhibition, stronger effect = higher value
How it was run: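 Cells are treated with compound, grown, and their growth is then scored against vehicle-only cultures of the same repair-deficient yeast strain.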

[6] = NCI Yeast Anticancer Drug Screen. Data for the mec2-1 strain (AID 157); conditions: S. cerevisiae mec2-1 strain, stronger effect = higher value
How it was run: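 Using mec2-1 yeast: add compound, measure growth, express inhibition versus vehicle-treated cultures.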

[7] = NCI Yeast Anticancer Drug Screen. Data for the rad14 strain (AID 159);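 further: 0% = growth of vehicle-treated control cultures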; conditions: S. cerevisiae rad14 strain growth inhibition, stronger effect = higher value
How it was run: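 Readout: yeast growth inhibition, referenced to vehicle-only cultures. Strain bears a defined alteration in DNA damage repair.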

[8] = NCI Yeast Anticancer Drug Screen. Data for the sgs1 mgt1 strain (AID 161);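 further: 0% = growth of cultures given vehicle only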; conditions: S. cerevisiae sgs1 mgt1 strain, stronger effect = higher value
How it was run: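 Percent growth inhibition was derived by comparing compound-exposed mutant yeast with vehicle-exposed cultures. The strain carries alterations in DNA damage repair.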

[9] = NCI Yeast Anticancer Drug Screen. Data for the CLN2oe strain (AID 163);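 further: 0% = growth of vehicle-only control cultures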; conditions: S. cerevisiae CLN2oe strain, stronger effect = higher value
How it was run: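 Whole-cell yeast growth assay. A strain engineered for altered cell-cycle control received compound, and inhibition relative to vehicle-treated cultures was recorded.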

[10] = NCI Yeast Anticancer Drug Screen. Data for the cln2 rad14 strain (AID 165);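 further: 0% = growth equal to vehicle treated cultures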; conditions: S. cerevisiae cln2 rad14 strain, stronger effect = higher value
How it was run: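 Yeast strain cln2 rad14, bearing defects in cell cycle control and DNA repair, serves as the test system; values reflect growth inhibition compared with vehicle.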

[11] = NCI Yeast Anticancer Drug Screen. Data for the bub3 strain (AID 167); conditions: S. cerevisiae bub3 mutant strain, stronger effect = higher value
How it was run: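 Part of a panel of yeast mutants defective in DNA damage repair or cell cycle regulation. Each strain is grown with compound, and inhibition is calculated relative to solvent-treated cultures.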

[12] = NCI Yeast Anticancer Drug Screen. Data for the wt2 strain (AID 169);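 further: 0% = growth of vehicle-treated yeast cultures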; conditions: S. cerevisiae wt2 strain growth inhibition, stronger effect = higher value
How it was run: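 Treated yeast vs. vehicle-treated yeast: growth inhibition determined.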

[13] = NCI Yeast Anticancer Drug Screen. Data for the mlh1 strain (AID 171);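 further: 0% = growth of vehicle-treated control cultures of the same strain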; conditions: S. cerevisiae mlh1 strain growth inhibition, stronger effect = higher value
How it was run: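 A yeast strain with a defined genetic lesion serves as the test organism. Cultures receive compound or vehicle, and growth is measured.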

[14] = NCI Yeast Anticancer Drug Screen. Data for the sgs1 strain (AID 173);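 further: 0% = growth of vehicle-only control cultures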; conditions: S. cerevisiae sgs1 mutant, stronger effect = higher value
How it was run: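 A genetically defined yeast mutant is incubated with the test compound, and its growth is compared to that of the same strain given vehicle.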

[15] = NCI Yeast Anticancer Drug Screen. Data for the mlh1 rad18 strain (AID 175); conditions: S. cerevisiae mlh1 rad18 strain growth inhibition, stronger effect = higher value
How it was run: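 Steps: expose repair-defective yeast to compound; measure growth; express inhibition against vehicle-treated controls.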

[16] = NCI Yeast Anticancer Drug Screen. Data for the rad18 strain (AID 177); conditions: S. cerevisiae rad18 mutant growth inhibition, stronger effect = higher value
How it was run: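 Measured value is growth inhibition of a yeast strain bearing a DNA repair alteration, referenced to vehicle-treated cells.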

[17] = at 5.0 µM (retest, dose inferred, filed as 0.5)
[18] = at 50.0 µM (retest, dose inferred, filed as 5.0)

Measured: growth inhibition

Cc1c(-c2ccccn2)ccc2ccccc12
inactive: [1]; at 1.2 µM -2% | [1]; at 3.7 µM -1% | [1]; at 11.0 µM 0% | [1]; at 33.0 µM 2% | [1]; at 100.0 µM 46% | [2]; at 1.2 µM -1% | [2]; at 3.7 µM 0% | [2]; at 11.0 µM -3% | [2]; at 33.0 µM -4% | [2]; at 100.0 µM 18% | [3]; at 1.2 µM -3% | [3]; at 3.7 µM 0% | [3]; at 11.0 µM 10% | [3]; at 33.0 µM 43% | [4]; at 1.2 µM 0% | [4]; at 3.7 µM -1% | [4]; at 11.0 µM -3% | [4]; at 33.0 µM 0% | [5]; at 1.2 µM 6% | [5]; at 3.7 µM 37% | [5]; [17] 1% | [5]; at 11.0 µM 44% | [5]; at 33.0 µM 15% | [5]; [18] 15% | [5]; at 50.0 µM 21.8% | [6]; at 1.2 µM -1% | [6]; at 3.7 µM 0% | [6]; [17] 1% | [6]; at 11.0 µM 1% | [6]; at 33.0 µM -1% | [6]; [18] 15% | [6]; at 50.0 µM 44.5% | [6]; at 100.0 µM 50% | [7]; at 1.2 µM 0% | [7]; at 3.7 µM 0% | [7]; at 11.0 µM 1% | [7]; at 33.0 µM 6% | [7]; at 100.0 µM 43% | [8]; [17] -2% | [8]; [18] 46% | [9]; at 1.2 µM -10% | [9]; at 3.7 µM -3% | [9]; at 11.0 µM -7% | [9]; at 33.0 µM -12% | [9]; at 100.0 µM -4% | [10]; [17] 1% | [10]; [18] 3% | [10]; at 50.0 µM 25.4% | [11]; at 1.2 µM 3% | [11]; at 3.7 µM 7% | [11]; [17] 18% | [11]; at 11.0 µM 24% | [12]; at 1.2 µM -2% | [12]; at 3.7 µM 7% | [12]; at 11.0 µM -4% | [12]; at 33.0 µM -3% | [12]; at 100.0 µM 43% | [13]; at 1.2 µM 0% | [13]; at 3.7 µM -1% | [13]; at 11.0 µM -76% | [13]; at 33.0 µM 0% | [13]; at 100.0 µM 39% | [14]; at 1.2 µM -2% | [14]; at 3.7 µM -1% | [14]; at 11.0 µM 1% | [14]; at 33.0 µM 24% | [15]; [17] -1% | [15]; [18] 20% | [15]; at 50.0 µM 59.8% | [16]; at 1.2 µM -1% | [16]; at 3.7 µM 2% | [16]; at 11.0 µM 6% | [16]; at 33.0 µM 13% | [16]; at 100.0 µM 67%
active: [3]; at 100.0 µM 71% | [4]; at 100.0 µM 88% | [5]; at 100.0 µM 73% | [8]; at 50.0 µM 80.8% | [11]; at 33.0 µM 70% | [11]; [18] 90% | [11]; at 50.0 µM 94.2% | [11]; at 100.0 µM 96% | [14]; at 100.0 µM 83%

N=C1N=Nc2nc(C3(c4nc5n(c4O)C(=N)N=N5)Cc4ccccc4C3=O)c(O)n21 (stereo unspecified)
inactive: [1]; at 1.2 µM -1% | [1]; at 3.7 µM 1% | [1]; at 11.0 µM 5% | [1]; at 33.0 µM 18% | [1]; at 100.0 µM 69% | [2]; at 1.2 µM 3% | [2]; at 3.7 µM 7% | [2]; at 11.0 µM 11% | [2]; at 33.0 µM 23% | [2]; at 100.0 µM 67% | [3]; at 1.2 µM -2% | [3]; at 3.7 µM 0% | [3]; at 11.0 µM -1% | [3]; at 33.0 µM -1% | [3]; at 100.0 µM 3% | [4]; at 1.2 µM 5% | [4]; at 3.7 µM 7% | [4]; at 11.0 µM 22% | [5]; at 1.2 µM -9% | [5]; at 3.7 µM 34% | [5]; [17] 4% | [5]; at 11.0 µM -3% | [5]; at 33.0 µM 66% | [5]; [18] 38% | [6]; at 1.2 µM 2% | [6]; at 3.7 µM 4% | [6]; [17] 4% | [6]; at 11.0 µM 12% | [6]; at 33.0 µM 30% | [6]; [18] 28% | [6]; at 50.0 µM 59.1% | [7]; at 1.2 µM 7% | [7]; at 3.7 µM 21% | [7]; at 11.0 µM 48% | [8]; [17] 7% | [8]; at 50.0 µM 67% | [9]; at 1.2 µM 1% | [9]; at 3.7 µM 8% | [9]; at 11.0 µM 15% | [9]; at 33.0 µM 9% | [9]; at 100.0 µM 8% | [10]; [17] 13% | [10]; [18] 10% | [10]; at 50.0 µM 23.2% | [11]; at 1.2 µM 4% | [11]; at 3.7 µM 6% | [11]; [17] 0% | [11]; at 11.0 µM 9% | [11]; at 33.0 µM 45% | [11]; [18] 42% | [12]; at 1.2 µM 4% | [12]; at 3.7 µM 16% | [12]; at 11.0 µM 11% | [12]; at 33.0 µM 32% | [13]; at 1.2 µM 1% | [13]; at 3.7 µM 5% | [13]; at 11.0 µM 14% | [13]; at 33.0 µM 68% | [14]; at 1.2 µM 4% | [14]; at 3.7 µM 10% | [14]; at 11.0 µM 21% | [15]; [17] -63% | [15]; [18] 57% | [16]; at 1.2 µM 3% | [16]; at 3.7 µM 11% | [16]; at 11.0 µM 23%
active: [4]; at 33.0 µM 90% | [4]; at 100.0 µM 99% | [5]; at 50.0 µM 82.2% | [5]; at 100.0 µM 94% | [6]; at 100.0 µM 87% | [7]; at 33.0 µM 94% | [7]; at 100.0 µM 99% | [8]; [18] 70% | [11]; at 50.0 µM 85.5% | [11]; at 100.0 µM 86% | [12]; at 100.0 µM 89% | [13]; at 100.0 µM 95% | [14]; at 33.0 µM 74% | [14]; at 100.0 µM 95% | [15]; at 50.0 µM 92.7% | [16]; at 33.0 µM 75% | [16]; at 100.0 µM 96%
